Data on one sequence can be found in paper PMC7862700, “An all-to-all approach to the identification of sequence-specific readers for epigenetic DNA modifications on cytosine”.

Common to all, as to test: DAPPL (digital affinity profiling via proximity ligation, sequencing); 10 mM Tris-HCl pH 7.5, 50 mM NaCl, 1 mM DTT, 4% glycerol, room temperature, 30 min; GST-TFs on glutathione beads, 16-mer random dsDNA library, 0.1% formaldehyde crosslink after washing; high values mean tight binding
The target of assay [1] is T1, FEV (Homo sapiens, UniProt Q99581 1-238).
T1 sequence: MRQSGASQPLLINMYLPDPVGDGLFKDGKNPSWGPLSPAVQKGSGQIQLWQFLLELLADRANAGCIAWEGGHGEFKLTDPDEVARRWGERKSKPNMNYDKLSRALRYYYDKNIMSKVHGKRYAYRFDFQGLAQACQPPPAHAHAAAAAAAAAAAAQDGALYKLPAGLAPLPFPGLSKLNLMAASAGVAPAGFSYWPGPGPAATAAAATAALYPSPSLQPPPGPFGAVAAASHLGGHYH
The following applies: protein: recombinant; tags: N-terminal GST; dsDNA, one strand shown. In a few lines:
(§1)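 Binding signal is given per hexamer as its read frequency for a factor divided by its frequency in the tag-only sample. GST-fused human transcription factors were expressed in yeast, captured on glutathione beads, barcoded with DNA and pooled with that sample, then incubated with 200 nmole of a 16-mer random double-stranded DNA library in Tris/NaCl/DTT/glycerol buffer for 30 min at room temperature. The pools were then washed, crosslinked, proximity-ligated, amplified by PCR and sequenced on an Illumina NextSeq500.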

In assay [2] the target is ETV5 (Homo sapiens, UniProt P41161 1-510). The following applies: protein: recombinant; tags: N-terminal GST; dsDNA, one strand shown. The method, boiled down: as §1
Sequence of ETV5 (P41161 whole entry): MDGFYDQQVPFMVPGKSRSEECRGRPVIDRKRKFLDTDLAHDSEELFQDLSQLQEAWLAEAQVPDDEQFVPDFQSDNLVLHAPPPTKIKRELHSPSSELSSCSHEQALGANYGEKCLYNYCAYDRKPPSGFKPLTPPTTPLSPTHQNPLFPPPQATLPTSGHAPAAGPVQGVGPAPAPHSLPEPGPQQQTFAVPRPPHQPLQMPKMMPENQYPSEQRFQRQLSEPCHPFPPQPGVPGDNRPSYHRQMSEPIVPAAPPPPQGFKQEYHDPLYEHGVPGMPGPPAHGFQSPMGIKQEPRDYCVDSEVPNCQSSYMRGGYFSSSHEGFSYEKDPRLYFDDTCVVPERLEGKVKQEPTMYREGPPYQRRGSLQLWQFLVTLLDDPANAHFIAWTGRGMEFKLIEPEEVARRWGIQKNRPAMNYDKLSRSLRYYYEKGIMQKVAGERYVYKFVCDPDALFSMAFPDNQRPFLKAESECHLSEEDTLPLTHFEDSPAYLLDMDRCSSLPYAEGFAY
Assay [3] has as its target HSF1 (Homo sapiens, UniProt Q00613 1-529). The following applies: protein: recombinant; tags: N-terminal GST; chain copies: 3; dsDNA, one strand shown. In a few lines:
as §1

For assay [4], the target named is T2, SPIC (Homo sapiens, UniProt Q8N5J4 1-248).
T2 sequence: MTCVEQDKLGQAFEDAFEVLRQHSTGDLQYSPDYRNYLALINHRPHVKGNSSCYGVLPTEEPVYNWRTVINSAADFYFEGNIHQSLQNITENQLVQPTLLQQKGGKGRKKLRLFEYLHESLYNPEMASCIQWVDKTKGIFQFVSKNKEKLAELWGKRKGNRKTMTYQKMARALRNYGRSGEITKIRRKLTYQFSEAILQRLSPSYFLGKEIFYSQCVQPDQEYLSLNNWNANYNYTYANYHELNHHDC
The note with it: protein: recombinant; tags: N-terminal GST; dsDNA, one strand shown. The method, boiled down: as §1

Assay [5] has as its target ELF4 (Homo sapiens, UniProt Q99607 1-663). The following applies: protein: recombinant; tags: N-terminal GST; dsDNA, one strand shown. The method, boiled down:
as §1

For assay [6], the target named is T3, ELK4 (Homo sapiens, UniProt P28324-2 1-405).
T3 sequence: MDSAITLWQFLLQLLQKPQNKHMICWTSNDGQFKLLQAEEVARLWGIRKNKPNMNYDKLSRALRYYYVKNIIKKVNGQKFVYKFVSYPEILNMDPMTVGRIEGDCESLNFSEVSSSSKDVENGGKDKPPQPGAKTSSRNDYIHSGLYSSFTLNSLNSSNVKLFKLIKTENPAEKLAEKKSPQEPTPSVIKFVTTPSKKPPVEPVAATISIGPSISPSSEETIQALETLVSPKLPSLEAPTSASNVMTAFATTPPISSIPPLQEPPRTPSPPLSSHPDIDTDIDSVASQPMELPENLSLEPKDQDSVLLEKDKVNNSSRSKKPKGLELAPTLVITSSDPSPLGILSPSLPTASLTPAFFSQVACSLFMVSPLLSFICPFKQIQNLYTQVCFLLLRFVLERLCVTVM
The following applies: protein: recombinant; tags: N-terminal GST; dsDNA, one strand shown. The method, boiled down: as §1

The target in assay [7] is T4, ETV2 (Homo sapiens, UniProt O00321 1-342).
T4 sequence: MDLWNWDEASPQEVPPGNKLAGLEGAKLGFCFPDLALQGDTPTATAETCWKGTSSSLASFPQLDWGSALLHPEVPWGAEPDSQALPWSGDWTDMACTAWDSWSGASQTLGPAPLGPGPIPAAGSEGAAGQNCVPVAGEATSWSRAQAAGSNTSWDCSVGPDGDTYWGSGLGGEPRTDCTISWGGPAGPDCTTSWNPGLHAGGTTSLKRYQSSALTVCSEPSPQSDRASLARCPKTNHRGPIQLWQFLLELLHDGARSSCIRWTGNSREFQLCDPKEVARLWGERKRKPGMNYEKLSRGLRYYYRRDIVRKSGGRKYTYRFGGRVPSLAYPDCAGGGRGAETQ
The following applies: protein: recombinant; tags: N-terminal GST; dsDNA, one strand shown. The method, boiled down: as §1

For assay [8], the target named is T5, ELF3 (Homo sapiens, UniProt P78545 1-371).
T5 sequence: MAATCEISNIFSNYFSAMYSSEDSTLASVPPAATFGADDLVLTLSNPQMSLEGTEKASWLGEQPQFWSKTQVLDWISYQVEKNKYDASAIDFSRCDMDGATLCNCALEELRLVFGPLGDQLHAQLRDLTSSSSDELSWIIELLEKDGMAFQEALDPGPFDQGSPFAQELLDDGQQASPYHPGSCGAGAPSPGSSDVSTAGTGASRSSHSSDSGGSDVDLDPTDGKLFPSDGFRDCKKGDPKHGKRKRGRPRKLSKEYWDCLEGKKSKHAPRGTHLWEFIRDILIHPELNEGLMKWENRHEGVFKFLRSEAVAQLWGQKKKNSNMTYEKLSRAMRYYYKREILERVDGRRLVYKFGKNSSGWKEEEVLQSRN
The note with it: protein: recombinant; tags: N-terminal GST; dsDNA, one strand shown. In a few lines:
as §1

Assay [9] has as its target CRX (Homo sapiens, UniProt O43186 1-299). The following applies: protein: recombinant; tags: N-terminal GST; dsDNA, one strand shown. In a few lines: as §1
The target in assay [10] is ETV1 (Homo sapiens, UniProt P50549 1-477). The note with it: protein: recombinant; tags: N-terminal GST; dsDNA, one strand shown. In a few lines:
as §1

Assay [11] addresses T6, ERF (Homo sapiens, UniProt P50548 1-548).
T6 sequence: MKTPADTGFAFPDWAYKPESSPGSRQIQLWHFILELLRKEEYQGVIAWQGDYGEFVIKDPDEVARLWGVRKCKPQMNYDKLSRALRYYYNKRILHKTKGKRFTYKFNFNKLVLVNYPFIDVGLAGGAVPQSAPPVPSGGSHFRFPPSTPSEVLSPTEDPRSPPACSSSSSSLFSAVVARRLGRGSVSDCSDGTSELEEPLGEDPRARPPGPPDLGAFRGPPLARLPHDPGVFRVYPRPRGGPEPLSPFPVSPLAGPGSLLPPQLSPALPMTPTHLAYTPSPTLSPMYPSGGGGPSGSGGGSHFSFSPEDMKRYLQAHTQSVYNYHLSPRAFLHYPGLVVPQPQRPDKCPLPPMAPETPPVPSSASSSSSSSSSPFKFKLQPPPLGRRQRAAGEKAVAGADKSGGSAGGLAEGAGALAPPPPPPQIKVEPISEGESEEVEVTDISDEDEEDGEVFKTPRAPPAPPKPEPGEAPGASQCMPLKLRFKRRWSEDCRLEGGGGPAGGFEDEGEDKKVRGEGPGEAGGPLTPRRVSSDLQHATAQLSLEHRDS
The following applies: protein: recombinant; tags: N-terminal GST; dsDNA, one strand shown. In a few lines:
as §1

Assay [12] deals with T7, ETV3L (Homo sapiens, UniProt Q6ZN32 1-361).
T7 sequence: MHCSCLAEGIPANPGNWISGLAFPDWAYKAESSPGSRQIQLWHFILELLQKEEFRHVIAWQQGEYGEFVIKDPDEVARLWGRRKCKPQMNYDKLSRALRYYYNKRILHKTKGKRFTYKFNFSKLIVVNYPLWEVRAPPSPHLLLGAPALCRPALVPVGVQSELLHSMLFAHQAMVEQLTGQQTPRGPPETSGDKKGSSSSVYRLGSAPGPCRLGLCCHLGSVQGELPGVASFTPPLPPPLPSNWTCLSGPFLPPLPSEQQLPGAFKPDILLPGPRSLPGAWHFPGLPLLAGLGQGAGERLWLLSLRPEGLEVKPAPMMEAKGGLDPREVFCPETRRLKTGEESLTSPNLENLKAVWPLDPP
The following applies: protein: recombinant; tags: N-terminal GST; dsDNA, one strand shown. In a few lines: as §1

Assay [13] deals with T8, ETS2 (Homo sapiens, UniProt P15036 1-469).
T8 sequence: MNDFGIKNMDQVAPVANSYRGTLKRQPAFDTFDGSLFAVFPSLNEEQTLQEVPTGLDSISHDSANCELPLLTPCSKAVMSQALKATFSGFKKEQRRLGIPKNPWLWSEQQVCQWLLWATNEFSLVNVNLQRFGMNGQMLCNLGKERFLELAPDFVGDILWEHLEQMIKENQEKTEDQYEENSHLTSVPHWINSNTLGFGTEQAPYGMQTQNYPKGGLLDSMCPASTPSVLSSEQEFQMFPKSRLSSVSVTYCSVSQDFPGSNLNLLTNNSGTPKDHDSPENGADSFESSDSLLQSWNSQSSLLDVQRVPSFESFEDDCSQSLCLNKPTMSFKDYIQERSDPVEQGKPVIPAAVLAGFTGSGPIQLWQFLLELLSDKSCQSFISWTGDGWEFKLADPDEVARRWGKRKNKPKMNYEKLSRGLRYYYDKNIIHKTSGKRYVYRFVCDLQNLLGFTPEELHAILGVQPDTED
The following applies: protein: recombinant; tags: N-terminal GST; dsDNA, one strand shown. The method, boiled down: as §1

Assay [14] deals with T9, SPDEF (Homo sapiens, UniProt O95238 1-335).
T9 sequence: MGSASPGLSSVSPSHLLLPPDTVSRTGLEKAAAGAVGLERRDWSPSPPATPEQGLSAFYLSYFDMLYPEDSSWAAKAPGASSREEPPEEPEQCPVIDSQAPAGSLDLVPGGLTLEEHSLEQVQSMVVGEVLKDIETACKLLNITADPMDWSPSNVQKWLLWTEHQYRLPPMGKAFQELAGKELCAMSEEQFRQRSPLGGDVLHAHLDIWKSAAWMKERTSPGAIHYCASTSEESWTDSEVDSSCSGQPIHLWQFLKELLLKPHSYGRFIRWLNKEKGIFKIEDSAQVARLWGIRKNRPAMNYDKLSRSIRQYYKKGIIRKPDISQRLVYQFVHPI
The following applies: protein: recombinant; tags: N-terminal GST; dsDNA, one strand shown. In a few lines:
as §1

Assay [15] deals with T10, ETV7 (Homo sapiens, UniProt Q9Y603 1-341).
T10 sequence: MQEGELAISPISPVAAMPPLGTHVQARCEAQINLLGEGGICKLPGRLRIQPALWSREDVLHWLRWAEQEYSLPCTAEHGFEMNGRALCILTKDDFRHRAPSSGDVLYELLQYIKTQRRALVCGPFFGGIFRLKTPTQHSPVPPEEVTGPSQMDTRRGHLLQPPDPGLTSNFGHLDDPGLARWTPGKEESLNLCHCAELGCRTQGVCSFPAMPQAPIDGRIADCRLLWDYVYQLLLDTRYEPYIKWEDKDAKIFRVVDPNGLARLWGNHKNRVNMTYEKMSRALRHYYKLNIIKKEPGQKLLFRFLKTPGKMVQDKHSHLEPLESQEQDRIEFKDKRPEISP
The note with it: protein: recombinant; tags: N-terminal GST; dsDNA, one strand shown. In a few lines:
as §1

The target in assay [16] is T11, ELF5 (Homo sapiens, UniProt Q9UKW6-2 1-255).
T11 sequence: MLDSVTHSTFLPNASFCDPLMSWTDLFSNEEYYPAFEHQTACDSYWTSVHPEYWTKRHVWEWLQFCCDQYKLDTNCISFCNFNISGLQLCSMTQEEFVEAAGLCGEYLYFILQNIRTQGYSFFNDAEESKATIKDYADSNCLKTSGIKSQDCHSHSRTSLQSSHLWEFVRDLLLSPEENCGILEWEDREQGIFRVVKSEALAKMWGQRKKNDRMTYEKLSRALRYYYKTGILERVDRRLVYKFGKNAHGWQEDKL
The following applies: protein: recombinant; tags: N-terminal GST; dsDNA, one strand shown. In a few lines:
as §1

Assay [17] concerns the target T12, ETV3 (Homo sapiens, UniProt P41162-2 1-143).
T12 sequence: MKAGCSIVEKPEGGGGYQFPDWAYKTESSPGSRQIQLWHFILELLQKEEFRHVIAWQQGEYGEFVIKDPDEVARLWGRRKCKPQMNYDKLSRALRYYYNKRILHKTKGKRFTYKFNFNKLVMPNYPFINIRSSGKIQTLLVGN
The note with it: protein: recombinant; tags: N-terminal GST; dsDNA, one strand shown. In a few lines: as §1

For assay [18], the target named is ETV6 (Homo sapiens, UniProt P41212 1-452). The note with it: protein: recombinant; tags: N-terminal GST; dsDNA, one strand shown. In a few lines:
as §1

Sequence of ETV1 (P50549 whole entry): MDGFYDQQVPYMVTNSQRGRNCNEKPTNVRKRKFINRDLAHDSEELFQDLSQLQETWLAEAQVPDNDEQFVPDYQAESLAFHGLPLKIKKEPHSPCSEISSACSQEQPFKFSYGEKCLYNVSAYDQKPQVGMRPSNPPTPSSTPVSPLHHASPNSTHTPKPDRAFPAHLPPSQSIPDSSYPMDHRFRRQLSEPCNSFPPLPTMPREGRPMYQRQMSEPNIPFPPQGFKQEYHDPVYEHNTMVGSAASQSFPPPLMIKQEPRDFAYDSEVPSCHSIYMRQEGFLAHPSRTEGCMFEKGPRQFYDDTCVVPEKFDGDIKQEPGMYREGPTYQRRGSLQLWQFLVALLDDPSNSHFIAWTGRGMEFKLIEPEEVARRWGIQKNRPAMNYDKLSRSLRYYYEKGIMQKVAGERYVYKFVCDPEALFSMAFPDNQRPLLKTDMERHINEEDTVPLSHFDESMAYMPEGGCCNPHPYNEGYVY
Sequence of ETV6 (P41212 whole entry): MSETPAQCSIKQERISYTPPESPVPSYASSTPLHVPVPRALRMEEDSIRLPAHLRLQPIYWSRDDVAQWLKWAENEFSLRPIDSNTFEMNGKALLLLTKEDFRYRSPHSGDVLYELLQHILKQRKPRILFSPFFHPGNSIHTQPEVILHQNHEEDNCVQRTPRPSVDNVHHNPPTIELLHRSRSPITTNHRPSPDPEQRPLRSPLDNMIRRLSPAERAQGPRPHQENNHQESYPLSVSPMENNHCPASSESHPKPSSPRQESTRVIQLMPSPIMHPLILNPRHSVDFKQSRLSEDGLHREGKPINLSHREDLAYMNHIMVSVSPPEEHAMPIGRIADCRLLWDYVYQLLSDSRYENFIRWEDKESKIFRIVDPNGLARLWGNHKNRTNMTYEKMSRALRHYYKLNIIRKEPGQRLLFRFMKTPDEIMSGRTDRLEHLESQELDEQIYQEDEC
Sequence of CRX (O43186 whole entry): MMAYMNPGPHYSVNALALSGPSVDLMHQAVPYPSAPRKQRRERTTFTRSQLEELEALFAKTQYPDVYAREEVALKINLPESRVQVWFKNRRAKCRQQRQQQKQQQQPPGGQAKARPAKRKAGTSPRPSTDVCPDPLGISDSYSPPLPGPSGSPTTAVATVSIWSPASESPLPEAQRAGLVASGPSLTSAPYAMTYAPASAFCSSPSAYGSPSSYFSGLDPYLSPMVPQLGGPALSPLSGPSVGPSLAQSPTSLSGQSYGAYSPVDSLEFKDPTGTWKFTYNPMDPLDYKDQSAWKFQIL
Sequence of HSF1 (Q00613 whole entry): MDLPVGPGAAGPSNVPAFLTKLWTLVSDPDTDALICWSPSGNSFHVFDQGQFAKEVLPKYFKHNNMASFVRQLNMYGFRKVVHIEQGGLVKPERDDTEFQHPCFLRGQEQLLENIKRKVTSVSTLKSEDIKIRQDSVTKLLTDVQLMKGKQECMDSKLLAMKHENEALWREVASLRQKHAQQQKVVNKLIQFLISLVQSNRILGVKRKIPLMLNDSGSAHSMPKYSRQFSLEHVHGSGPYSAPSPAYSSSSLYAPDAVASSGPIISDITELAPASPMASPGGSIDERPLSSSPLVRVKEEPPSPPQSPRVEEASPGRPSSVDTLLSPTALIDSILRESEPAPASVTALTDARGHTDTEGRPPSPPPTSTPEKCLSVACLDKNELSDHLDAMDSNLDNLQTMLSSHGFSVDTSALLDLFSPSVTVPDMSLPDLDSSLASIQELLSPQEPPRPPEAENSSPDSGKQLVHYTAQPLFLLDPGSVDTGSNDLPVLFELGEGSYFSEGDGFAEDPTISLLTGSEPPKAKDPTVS
Sequence of ELF4 (Q99607 whole entry): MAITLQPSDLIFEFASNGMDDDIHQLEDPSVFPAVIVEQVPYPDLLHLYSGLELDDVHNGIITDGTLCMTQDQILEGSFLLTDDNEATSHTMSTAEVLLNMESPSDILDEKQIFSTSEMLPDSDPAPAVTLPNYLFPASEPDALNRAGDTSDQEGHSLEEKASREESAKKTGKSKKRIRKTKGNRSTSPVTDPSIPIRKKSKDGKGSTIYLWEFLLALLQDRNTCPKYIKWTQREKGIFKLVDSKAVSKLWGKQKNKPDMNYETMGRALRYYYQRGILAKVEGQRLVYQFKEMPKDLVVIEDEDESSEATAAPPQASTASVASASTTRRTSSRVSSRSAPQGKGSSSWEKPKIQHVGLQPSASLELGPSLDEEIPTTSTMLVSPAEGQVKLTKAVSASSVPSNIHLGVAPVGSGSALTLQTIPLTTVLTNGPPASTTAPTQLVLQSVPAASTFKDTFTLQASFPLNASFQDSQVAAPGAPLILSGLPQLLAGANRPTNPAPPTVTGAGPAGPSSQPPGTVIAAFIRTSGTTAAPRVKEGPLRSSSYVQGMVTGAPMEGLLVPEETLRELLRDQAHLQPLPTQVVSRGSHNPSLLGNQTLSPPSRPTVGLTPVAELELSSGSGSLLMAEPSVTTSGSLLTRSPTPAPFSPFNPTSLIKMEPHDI

Regarding CCCTAT, the binding signal in [1] was 1.39 fold enrichment (6-mer frequency, TF over GST control); in assay [2], 1.29 fold enrichment (6-mer frequency, TF over GST control); in assay [3] it was 1.13 fold enrichment (6-mer frequency, TF over GST control); in [4], 1.2 fold enrichment (6-mer frequency, TF over GST control); in assay [5], 1.37 fold enrichment (6-mer frequency, TF over GST control); in [6] it was 1.29 fold enrichment (6-mer frequency, TF over GST control). Moreover, the binding signal in assay [7] was 1.33 fold enrichment (6-mer frequency, TF over GST control); in assay [8], 1.29 fold enrichment (6-mer frequency, TF over GST control); in assay [9], 1.17 fold enrichment (6-mer frequency, TF over GST control); in assay [10], 1.37 fold enrichment (6-mer frequency, TF over GST control); in assay [11], 1.22 fold enrichment (6-mer frequency, TF over GST control); in [12], 1.44 fold enrichment (6-mer frequency, TF over GST control). Also, the binding signal in [13] is 1.34 fold enrichment (6-mer frequency, TF over GST control); in [14], 1.31 fold enrichment (6-mer frequency, TF over GST control); in [15] it was 1.3 fold enrichment (6-mer frequency, TF over GST control); in [16], 1.43 fold enrichment (6-mer frequency, TF over GST control); in assay [17], 1.34 fold enrichment (6-mer frequency, TF over GST control); in assay [18] it was 1.28 fold enrichment (6-mer frequency, TF over GST control).
